Measured values published in PubChem BioAssay (Tox21).
Several values for one entry are separate records, joined by “and”; a condition that tells them apart may be missing. Equal entries are not always repeated. Inconclusive results are not listed. Activity calls are given as the source filed them. Unless noted, calls follow the shape of the dose curve; as a rule, active = well fitted curve in the direction sought with a large enough effect in the repeat runs; inconclusive = weak or mixed curves; inactive = no such curve, though single readings can be large; an effect the other way counts as inactive or inconclusive.

Legend:
[1] = target: Estrogen receptor beta (Homo sapiens) (UniProt Q92731); experiment: qHTS assay to identify small molecule agonists of the estrogen receptor beta (ER-beta) signaling pathway (AID 1259377; active = well fitted activation curve with a large enough effect in the signal ratio in the repeat runs, not every such curve was filed as active; the % refers to the signal ratio)
Estrogen receptor beta (Homo sapiens), sequence (Q92731 whole entry, looked up): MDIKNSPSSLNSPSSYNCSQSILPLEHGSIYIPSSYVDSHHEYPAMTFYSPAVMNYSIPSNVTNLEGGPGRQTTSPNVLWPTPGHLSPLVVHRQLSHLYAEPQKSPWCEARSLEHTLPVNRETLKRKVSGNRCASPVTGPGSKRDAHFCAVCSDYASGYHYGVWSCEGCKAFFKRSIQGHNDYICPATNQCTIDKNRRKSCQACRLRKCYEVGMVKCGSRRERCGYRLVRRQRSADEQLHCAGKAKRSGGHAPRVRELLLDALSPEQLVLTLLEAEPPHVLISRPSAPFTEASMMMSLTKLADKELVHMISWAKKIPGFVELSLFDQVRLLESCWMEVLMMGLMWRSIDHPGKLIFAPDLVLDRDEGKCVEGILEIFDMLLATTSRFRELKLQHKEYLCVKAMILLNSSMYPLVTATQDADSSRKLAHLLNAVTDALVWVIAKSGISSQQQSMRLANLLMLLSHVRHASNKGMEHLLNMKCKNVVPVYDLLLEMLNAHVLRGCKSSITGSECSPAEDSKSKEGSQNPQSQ
Summary of the method: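 HEK293T ER-beta-UAS-bla; 2% charcoal-stripped FBS; cells pre-incubated 6 hr, compound 16 hr, 37C/5% CO2; LiveBLAzer B/G FRET substrate 2 h RT; fluorescence intensity read.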

[2] = target: Estrogen receptor beta (Homo sapiens) (UniProt Q92731); experiment: qHTS assay to identify small molecule antagonists of the estrogen receptor beta (ER-beta) signaling pathway (AID 1259378; active = well fitted inhibition curve with a large enough effect in the signal ratio in the repeat runs, not every such curve was filed as active; the % refers to the signal ratio; also: potency is read from the fitted curve at half-maximal effect)
Summary of the method: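 Antagonist mode: compounds added to beta-lactamase reporter HEK293T ER-beta-UAS cells stimulated with E2 (1nM final), 16 hr at 37C. LiveBLAzer B/G FRET substrate, 2 hours room temperature, fluorescence read-out.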

[3] = qHTS assay to identify small molecule agonists of the androgen receptor (AR) signaling pathway in the presence of an antagonist - cell viability counter screen (AID 1259379); also: nearly all actives have a fitted effect of over 25% in size; also: potency is read from the fitted curve at half-maximal effect;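 as to activity change, negative = cytotoxicity: MDA-kb2 human breast cancer cells carrying an MMTV luciferase reporter; series mostly up to about 92 µM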
Summary of the method: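 MDA-kb2 cells (MMTV-luciferase, AR/GR), 3,000/well, 5 h attachment, then 3.0 µM nilutamide (final) and compounds at 15 concentrations. Viability by CellTiter-Fluor fluorescence after 16 h at 37 °C, 0% CO2, in the reporter wells.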

[4] = qHTS assay to identify small molecule agonists of the estrogen receptor beta (ER-beta) signaling pathway - cell viability counter screen (AID 1259380); also: nearly all actives have a fitted effect of over 30% in size; also: potency is read from the fitted curve at half-maximal effect
Summary of the method: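 ER-beta-UAS-bla HEK293T cells in medium with 2% charcoal-stripped FBS, pre-incubated 6 hr, then treated 16 hr at 37C. Cytotoxicity read in the same wells by CellTiter-Glo luminescence after 30 min at room temperature.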

[5] = qHTS assay to identify small molecule antagonists of the estrogen receptor beta (ER-beta) signaling pathway - cell viability counter screen (AID 1259382); also: nearly all actives have a fitted effect of over 55% in size; also: potency is read from the fitted curve at half-maximal effect;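 as to activity change, negative = cytotoxicity: HEK293T cells carrying ER-beta-UAS-bla reporter stimulated with estradiol; series mostly up to about 92 µM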
Summary of the method: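 ER-beta-UAS-bla HEK293T cells in 2% charcoal-stripped FBS medium, treated with compound plus 1 nM 17-beta-estradiol for 16 h at 37C. Viability read by CellTiter-Glo luminescence after 30 min at room temperature in the same wells.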

[6] = target: Estrogen receptor (Homo sapiens) (UniProt P03372); experiment: qHTS assay to identify small molecule agonists of the estrogen receptor alpha (ER-alpha) signaling pathway in the presence of an antagonist (AID 1259383; calls by dose curve; also: top concentration of the series differs between compounds; nearly all actives have a fitted effect of over 15% in size)
Estrogen receptor (Homo sapiens), sequence (P03372 whole entry, looked up): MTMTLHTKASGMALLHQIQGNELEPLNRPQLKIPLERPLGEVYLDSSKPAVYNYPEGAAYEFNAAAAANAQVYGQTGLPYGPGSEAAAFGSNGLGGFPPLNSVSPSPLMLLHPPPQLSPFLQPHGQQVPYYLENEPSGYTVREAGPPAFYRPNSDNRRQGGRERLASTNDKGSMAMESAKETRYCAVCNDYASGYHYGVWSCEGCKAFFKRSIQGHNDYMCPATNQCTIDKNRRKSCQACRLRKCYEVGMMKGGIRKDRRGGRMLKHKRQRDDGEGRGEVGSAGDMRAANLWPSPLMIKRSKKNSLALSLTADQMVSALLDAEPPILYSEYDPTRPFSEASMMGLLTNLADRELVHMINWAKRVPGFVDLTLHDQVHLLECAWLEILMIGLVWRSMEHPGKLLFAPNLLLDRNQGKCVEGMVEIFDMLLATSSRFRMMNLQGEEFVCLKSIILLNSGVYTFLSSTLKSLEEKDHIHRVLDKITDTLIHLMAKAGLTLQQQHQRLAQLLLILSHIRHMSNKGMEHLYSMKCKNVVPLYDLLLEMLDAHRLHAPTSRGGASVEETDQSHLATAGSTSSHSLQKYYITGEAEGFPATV
Summary of the method: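 VM7Luc4E2 cells express endogenous full-length ER-alpha with an ERE-luciferase reporter and were hormone-deprived for 5 days. Compounds at 15 concentrations were added with 10.0nM ICI-182,780 for 22hr at 37C. Luminescence was read with ONE-Glo.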

[7] = target: Thyrotropin receptor (Homo sapiens) (UniProt P16473); experiment: qHTS assay to identify small molecule antagonists of the thyroid stimulating hormone receptor (TSHR) signaling pathway (AID 1259385; calls by dose curve; also: nearly all actives have a fitted effect of over 20% in size)
Thyrotropin receptor (Homo sapiens), sequence (P16473 whole entry, looked up): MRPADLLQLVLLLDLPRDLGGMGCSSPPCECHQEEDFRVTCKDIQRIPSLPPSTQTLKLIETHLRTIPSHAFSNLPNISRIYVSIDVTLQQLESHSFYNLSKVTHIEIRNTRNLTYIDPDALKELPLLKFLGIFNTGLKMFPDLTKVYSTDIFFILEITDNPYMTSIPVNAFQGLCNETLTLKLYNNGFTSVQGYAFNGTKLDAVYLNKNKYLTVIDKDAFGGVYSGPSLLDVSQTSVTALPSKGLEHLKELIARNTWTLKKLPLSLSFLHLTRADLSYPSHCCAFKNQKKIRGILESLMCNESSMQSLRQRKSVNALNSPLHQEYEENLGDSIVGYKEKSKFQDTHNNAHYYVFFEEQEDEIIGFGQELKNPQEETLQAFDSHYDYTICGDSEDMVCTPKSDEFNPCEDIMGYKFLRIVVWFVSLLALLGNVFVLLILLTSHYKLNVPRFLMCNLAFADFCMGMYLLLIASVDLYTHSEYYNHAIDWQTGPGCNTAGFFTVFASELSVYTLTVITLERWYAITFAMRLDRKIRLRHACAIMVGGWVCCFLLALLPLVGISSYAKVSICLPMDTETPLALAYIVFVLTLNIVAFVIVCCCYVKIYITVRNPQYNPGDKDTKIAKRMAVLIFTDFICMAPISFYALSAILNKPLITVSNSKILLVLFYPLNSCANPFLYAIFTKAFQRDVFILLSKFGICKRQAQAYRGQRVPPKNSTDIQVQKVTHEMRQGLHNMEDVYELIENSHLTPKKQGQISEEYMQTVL
Summary of the method: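 Antagonist mode: compound-treated TSHR-expressing HEK293 cells were stimulated with 1.5 ng/mL TSH (final) in presence of Ro20-1724 for 30 min at RT. HTRF cAMP detection after 1 h; each compound tested at 15 concentrations, triplicate.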

[8] = qHTS assay to identify small molecule agonists of the estrogen receptor alpha (ER-alpha) signaling pathway in the presence of an antagonist - cell viability counter screen (AID 1259386);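 also: cells exposed to compounds for 22 h at 37 °C before the viability read; nearly all actives have a fitted effect of over 30% in size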; also: potency is read from the fitted curve at half-maximal effect; as to activity change, negative = cytotoxicity: series mostly up to about 92 µM
Summary of the method: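 Cell viability in VM7Luc4E2 cells (endogenous full-length ER-alpha) measured by CellTiter-Fluor fluorescence in the same wells as the luciferase screen. Cells pre-cultured 5 days in charcoal-stripped serum, then treated 22 h with compounds at 15 concentrations plus 10.0nM ICI-182,780.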

[9] = qHTS assay to identify small molecule agonists or antagonists of the thyroid stimulating hormone receptor (TSHR) signaling pathway - wild type cell line counter screen (AID 1259384; calls by dose curve)
Summary of the method: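 Counter screen in untransfected Hek293: compounds (15-point titration, triplicate) plus phosphodiesterase inhibitor Ro20-1724 added after 18 h plating; 30 min RT. Intracellular cAMP via competitive d2/cryptate immunoassay, 1 h incubation.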

[10] = target: Androgen receptor (Homo sapiens) (UniProt P10275); experiment: qHTS assay to identify small molecule agonists of the androgen receptor (AR) signaling pathway in the presence of an antagonist (AID 1259381; calls by dose curve; also: nearly all actives have a fitted effect of over 15% in size)
Androgen receptor (Homo sapiens), sequence (P10275 whole entry, looked up): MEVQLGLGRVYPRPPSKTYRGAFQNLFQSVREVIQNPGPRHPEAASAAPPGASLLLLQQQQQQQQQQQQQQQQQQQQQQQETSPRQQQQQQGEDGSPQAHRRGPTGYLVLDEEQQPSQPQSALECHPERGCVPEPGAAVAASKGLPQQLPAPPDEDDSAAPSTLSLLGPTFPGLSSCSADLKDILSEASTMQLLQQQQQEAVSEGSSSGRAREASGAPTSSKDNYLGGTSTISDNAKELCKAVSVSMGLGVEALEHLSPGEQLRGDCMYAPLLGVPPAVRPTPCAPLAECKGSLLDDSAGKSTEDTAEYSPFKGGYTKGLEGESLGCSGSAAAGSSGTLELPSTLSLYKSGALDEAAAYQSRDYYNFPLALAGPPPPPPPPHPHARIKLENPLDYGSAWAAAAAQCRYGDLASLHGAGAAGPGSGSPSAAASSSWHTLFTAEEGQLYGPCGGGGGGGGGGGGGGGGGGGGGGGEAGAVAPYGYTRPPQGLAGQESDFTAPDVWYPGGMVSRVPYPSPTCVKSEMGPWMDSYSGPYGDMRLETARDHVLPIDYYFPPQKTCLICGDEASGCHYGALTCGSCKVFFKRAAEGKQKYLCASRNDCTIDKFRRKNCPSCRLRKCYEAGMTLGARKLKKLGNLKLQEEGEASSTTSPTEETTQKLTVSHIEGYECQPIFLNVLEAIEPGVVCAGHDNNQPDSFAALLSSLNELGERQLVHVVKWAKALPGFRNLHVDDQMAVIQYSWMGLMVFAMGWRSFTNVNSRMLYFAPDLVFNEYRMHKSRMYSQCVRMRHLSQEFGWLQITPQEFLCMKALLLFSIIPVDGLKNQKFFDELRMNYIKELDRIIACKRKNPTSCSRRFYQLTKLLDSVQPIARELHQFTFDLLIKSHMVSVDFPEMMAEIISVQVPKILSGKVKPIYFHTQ
Summary of the method: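 MDA-kb2 cells carrying MMTV-luciferase (AR/GR responsive), 3,000 cells/well, co-treated with 3.0 uM nilutamide final. Compounds at 15 concentrations, 16 hr at 37C without CO2. Luciferase luminescence read after 30 min with ONE-Glo.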
% is scaled to controls: 0 for no effect and ±100 for the full control effect.

BrCBr
inactive: Potency [1] | Potency [2] | Potency [3] | Potency [4] | Potency [5] | Potency [6] | Potency [7] | Potency [8]

N#CCCO
inactive: Potency [1] | Potency [2] | Potency [3] | Potency [4] | Potency [5] | Potency [6] | Potency [8]

O=CC(Br)(Br)Br
inactive: Potency [1] | Potency [2] | Potency [6] | outcome [9]
active: Potency [3] 30.5 µM | Potency [4] 21.6 µM

Clc1ccc(-c2ccccc2)cc1
inactive: Potency [1] | Potency [2] | Potency [3] | Potency [4] | Potency [5] | Potency [6] | Potency [7]

CC(Cc1ccc(C(C)(C)C)cc1)CN1C[C@@H](C)O[C@@H](C)C1 (stereo not given in full)
inactive: Potency [1] | Potency [2] | Potency [3] | Potency [4] | Potency [5] | outcome [9] | Potency [8]

ClCCN1CCOCC1
inactive: Potency [1] | Potency [2] | Potency [3] | Potency [4] | Potency [5] | Potency [6] | outcome [9] | Potency [7] | Potency [8]

CCc1ccccc1C
inactive: Potency [1] | Potency [2] | Potency [3] | Potency [4] | Potency [10] | Potency [5] | Potency [6] | outcome [9] | Potency [7] | Potency [8]

CCOP(=S)(OCC)SCS(=O)(=O)CC
inactive: Potency [1] | Potency [2] | Potency [3] | Potency [4] | Potency [10] | Potency [5] | Potency [6] | Potency [7] | Potency [8]

O=[N+]([O-])c1cc(Cl)ccc1Cl
inactive: Potency [1] | Potency [2] | Potency [3] | Potency [4] | Potency [5] | Potency [6] | outcome [9] | Potency [7] | Potency [8]

ClC1=C(Cl)[C@]2(Cl)[C@@H]3[C@@H](Cl)[C@H](Cl)C[C@@H]3[C@@]1(Cl)C2(Cl)Cl
inactive: Potency [1] | Potency [2] | Potency [3] | Potency [4] | Potency [10] | Potency [5] | Potency [6]

CCN
inactive: Potency [1] | Potency [2] | Potency [3] | Potency [4] | Potency [5] | outcome [9] | Potency [8]

Cc1cc(C)cc(OP(=O)(Oc2cc(C)cc(C)c2)Oc2cc(C)cc(C)c2)c1
inactive: Potency [1] | Potency [2] | Potency [3] | Potency [4] | Potency [5] | Potency [6] | Potency [7] | Potency [8]

Brc1c(Br)c(Br)c(Oc2c(Br)c(Br)c(Br)c(Br)c2Br)c(Br)c1Br
inactive: activation [1] 9.23% [at 19 µM] | activity, negative = inhibition [2] -4.25% [at 19 µM] | activity change, negative = cytotoxicity [3] 4.12% [at 19 µM] | activity change, negative = cytotoxicity [4] -3.73% [at 19 µM] | activity change, negative = cytotoxicity [5] 4.03% [at 19 µM] | cAMP activity change [9] -3.73% [at 18.9 µM] | activity change, negative = inhibition [7] 0.486% [at 19 µM] | activity change, negative = cytotoxicity [8] -0.0832% [at 19 µM]

ClCc1ccccc1CCl
inactive: Potency [1] | Potency [2] | Potency [4] | Potency [5] | Potency [6] | outcome [9] | Potency [7] | Potency [8]

COc1cccc(C(=O)CCN[C@@H](C)[C@H](O)c2ccccc2)c1
inactive: Potency [1] | Potency [2] | Potency [4] | Potency [10] | Potency [5] | outcome [9] | Potency [7] | Potency [8]

CC(C)(COCC1CO1)COCC1CO1 (stereo not given)
inactive: Potency [1] | Potency [2] | Potency [4] | Potency [5] | Potency [6] | Potency [8]

CCCOCC(=Nc1ccc(Cl)cc1C(F)(F)F)n1ccnc1
active: Potency [2] 17.2 µM | Potency [5] 61.1 µM
inactive: Potency [1] | outcome [9] | Potency [7]

CCOP(=S)(OCC)OC(Cl)C(Cl)(Cl)Cl (stereo not given)
inactive: Potency [1] | Potency [2] | Potency [4] | Potency [5] | outcome [9] | Potency [8]

CC1(c2ccc(Oc3ccccc3)cc2)OC(=O)N(Nc2ccccc2)C1=O (stereo not given)
inactive: Potency [1] | Potency [5] | Potency [6] | outcome [9]
active: Potency [2] 10.9 µM | Potency [3] 24.5 µM | Potency [8] 30.8 µM

COc1ccc(OC)c(C=O)c1
inactive: Potency [1] | Potency [2] | Potency [4] | Potency [5] | Potency [6] | Potency [8]

O=C1NCN(c2ccccc2)C12CCN(CC1COc3ccccc3O1)CC2 (stereo not given)
inactive: Potency [1] | Potency [2] | Potency [6] | outcome [9]
active: Potency [4] 11.9 µM

Clc1ccc(C(Cl)(Cl)Cl)c(Cl)c1
inactive: Potency [1] | Potency [2] | Potency [3] | outcome [9] | Potency [8]

N#CCc1ccc(Cl)cc1
inactive: Potency [1] | Potency [2] | Potency [4] | Potency [6] | Potency [8]

CN(CCCC(O)c1cccnc1)N=O (stereo not given)
inactive: Potency [1] | Potency [2] | Potency [4] | Potency [10] | Potency [5] | Potency [6] | outcome [9] | Potency [8]

Cc1cc(C(F)(C(F)(F)F)C(F)(F)F)ccc1NC(=O)c1cccc(I)c1C(=O)NC(C)(C)CS(C)(=O)=O
active: Potency [4] 19.4 µM
inactive: Potency [1] | Potency [2] | Potency [3] | Potency [6] | outcome [9] | Potency [7]

Clc1ccc(C(c2ccccc2Cl)C(Cl)(Cl)Cl)cc1 (stereo not given)
inactive: Potency [1] | Potency [3] | Potency [8]
active: Potency [2] 6.15 µM and 8.02 µM | Potency [4] 48.9 µM

Cc1cc(C)c(C2=C(OC(=O)CC(C)(C)C)C3(CCCC3)OC2=O)c(C)c1
inactive: Potency [1] | Potency [2] | Potency [4] | Potency [6] | Potency [8]

CC(O)C#N (stereo not given)
inactive: Potency [1] | Potency [2] | Potency [3] | Potency [4] | Potency [6] | Potency [7] | Potency [8]
